Where a name gives a salt, the structure may show the parent alone.
Assays:
Conditions in all cases: 20 µM
[1] = system: Salmonella enterica typhimurium; assay: growth AUC normalised to DMSO control (fraction of control); higher = less growth inhibition, active = hit call of the paper
In short: (§1)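 Three biological replicates were carried out, with OD578 read hourly for 24 h. Before inoculation at a starting OD578 of 0.01, pathogens were passaged anaerobically twice; plates were pre-reduced mGAM containing 20 μM compound and 1% DMSO, sealed with breathable membranes, and the Haemophilus parainfluenzae medium carried added hemin and NAD. Area under each growth curve was calculated by the trapezoidal rule up to the exponential-to-stationary transition and normalised to DMSO controls on the same plate.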

[2] = system: Shigella flexneri; assay: as above
In short: as §1

[3] = system: Vibrio cholerae; assay: as above
In short: as §1

[4] = system: Yersinia pseudotuberculosis; assay: as above
In short: as §1

[5] = system: P. vulgatus RND KO; assay: growth AUC normalised to DMSO control (median) (fraction of control); higher = less growth inhibition, active = hit call of the paper
In short: (§2)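 In 96-well plates of mGAM seeded at OD578 0.01, strains that had been passaged twice overnight without oxygen were exposed to approved-drug library compounds at 20 μM with 1% DMSO. Hourly OD578 readings were taken for 24 h in an anaerobic incubator. The trapezoidal-rule area under the curve, with curves truncated at entry into stationary phase, was expressed relative to same-plate vehicle wells as the median of three biological replicates.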

[6] = system: P. vulgatus WT; assay: as above
In short: as §2

[7] = system: S. enterica typhimurium WT; assay: as above
In short: as §2

[8] = system: S. enterica typhimurium tolC KO; assay: as above
In short: as §2

Measured: growth AUC normalised to DMSO control
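For growth AUC normalised to DMSO control (median) in this document: active when median AUC fell below 0.1.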

CCN(CC)CCOC(=O)C(c1ccccc1)c1ccccc1 [Adiphenine hydrochloride]
inactive: [1] 0.974 | [2] 0.99 | [3] 1.01 | [4] 1 | [5] 1.03 | [6] 1.03 | [7] 0.995 | [8] 1

CCN(CC)CCOC(=O)C(c1ccccc1)C1CCCCC1 (centres undefined) [Drofenine hydrochloride]
inactive: [1] 0.989 | [2] 1.01 | [3] 0.929 | [4] 1 | [5] 1.01 | [6] 1.03 | [7] 0.989 | [8] 0.943

COc1ccccc1Oc1c(NS(=O)(=O)c2ccc(C(C)(C)C)cc2)nc(-c2ncccn2)nc1OCCO [Bosentan]
inactive: [1] 1.02 | [2] 1.03 | [3] 1.01 | [4] 1.01 | [5] 1 | [6] 1.01 | [7] 1.01 | [8] 0.985

N=C(N)NCC1COC2(CCCCC2)O1 (centres undefined) [Guanadrel sulfate]
inactive: [1] 0.979 | [2] 0.964 | [3] 0.983 | [4] 0.985 | [5] 0.965 | [6] 0.969 | [7] 0.994 | [8] 0.99

O=C(O)CNC(=O)C(CS)Cc1ccccc1 (centres undefined) [Thiorphan]
inactive: [1] 1.02 | [2] 1.05 | [3] 1.08 | [4] 1.01 | [5] 0.993 | [6] 1 | [7] 0.997 | [8] 0.995

NC(N)=Nc1nc(CSCC/C(N)=N/S(N)(=O)=O)cs1 [Famotidine]
inactive: [1] 1 | [2] 0.965 | [3] 0.993 | [4] 0.97 | [5] 1.01 | [6] 1.04 | [7] 1.01 | [8] 0.996

CN[C@H]1CC[C@@H](c2ccc(Cl)c(Cl)c2)c2ccccc21 [Sertraline]
inactive: [1] 0.992 | [2] 0.978 | [3] 0.928 | [4] 1.01 | [5] 0.998 | [6] 1.02 | [7] 0.999 | [8] 0.945

C[C@H](CCC(=O)O)[C@H]1CC[C@H]2[C@@H]3[C@H](O)C[C@@H]4C[C@H](O)CC[C@]4(C)[C@H]3CC[C@]12C [Chenodiol]
inactive: [1] 0.991 | [2] 0.96 | [3] 0.988 | [4] 1.01 | [5] 0.922 | [6] 0.94 | [7] 0.998 | [8] 1.01

CN(C)CCCC1(c2ccc(F)cc2)OCc2cc(C#N)ccc21 (centres undefined) [Citalopram hydrobromide]
inactive: [1] 0.998 | [2] 0.994 | [3] 1 | [4] 1.01 | [5] 1.02 | [6] 0.982 | [7] 1 | [8] 0.991

COC(=O)C1=C(C#N)NC(C)=C(C(=O)OC(C)C)C1c1cccc([N+](=O)[O-])c1 (centres undefined) [Nilvadipine]
inactive: [1] 1.01 | [2] 1.03 | [3] 1.02 | [4] 1.02 | [5] 1.15 | [6] 1.12 | [7] 1 | [8] 0.922

CC(C)NC[C@H](O)COc1ccc(CC(N)=O)cc1 [(S,-) Atenolol]
inactive: [1] 0.988 | [2] 0.972 | [3] 0.996 | [4] 1.02 | [5] 0.985 | [6] 0.963 | [7] 0.987 | [8] 0.989

Cc1cccc(Nc2ccncc2S(=O)(=O)NC(=O)NC(C)C)c1 [Torsemide]
inactive: [1] 1 | [2] 1.04 | [3] 1.01 | [4] 1.01 | [5] 1.04 | [6] 1.05 | [7] 1.01 | [8] 1

Nc1ccccc1S(N)(=O)=O [o-Sulfanilamide]
inactive: [1] 0.993 | [2] 0.971 | [3] 0.988 | [4] 0.99 | [5] 1.01 | [6] 1.01 | [7] 1.01 | [8] 1

CCc1ccc(CCOc2ccc(CC3SC(=O)NC3=O)cc2)nc1 (centres undefined) [Pioglitazone]
inactive: [1] 0.967 | [2] 0.958 | [3] 0.911 | [4] 0.922 | [5] 0.994 | [6] 0.992 | [7] 0.996 | [8] 0.993

CC(C)(C)NC(=O)[C@H]1CC[C@H]2[C@@H]3CC[C@H]4NC(=O)C=C[C@]4(C)[C@H]3CC[C@]12C [Finasteride]
inactive: [1] 1.02 | [2] 1.02 | [3] 1.03 | [4] 1.01 | [5] 1.02 | [6] 1.04 | [7] 1.01 | [8] 0.895

CCN[C@H]1CN(CCCOC)S(=O)(=O)c2sc(S(N)(=O)=O)cc21 [Brinzolamide]
inactive: [1] 0.965 | [2] 0.952 | [3] 0.965 | [4] 0.989 | [5] 0.986 | [6] 0.973 | [7] 0.995 | [8] 1

Cc1cccc(C)c1OCC(C)N (centres undefined) [Mexiletine hydrochloride]
inactive: [1] 1.01 | [2] 1.05 | [3] 1.05 | [4] 1.01 | [5] 1.03 | [6] 1.05 | [7] 1 | [8] 0.999

O=C1O[C@H]([C@@H](O)CO)C(O)=C1O [Ascorbic acid]
inactive: [1] 1.02 | [2] 1.07 | [3] 1.02 | [4] 0.989 | [5] 1.05 | [6] 1.04 | [7] 1.01 | [8] 0.997

CNCCC(Oc1ccccc1OC)c1ccccc1 (centres undefined) [Nisoxetine hydrochloride]
inactive: [1] 0.949 | [2] 1.02 | [3] 1 | [4] 0.993 | [5] 1.01 | [6] 1 | [7] 0.957 | [8] 0.91

CCOc1cc(CC(=O)N[C@@H](CC(C)C)c2ccccc2N2CCCCC2)ccc1C(=O)O [Repaglinide]
inactive: [1] 1.03 | [2] 1.06 | [3] 1.07 | [4] 1.02 | [5] 0.956 | [6] 1.01 | [7] 1.01 | [8] 0.981

CC1(C)NC(=O)N(c2ccc([N+](=O)[O-])c(C(F)(F)F)c2)C1=O [Nilutamide]
inactive: [1] 0.928 | [2] 0.977 | [3] 0.957 | [4] 1 | [5] 0.964 | [6] 0.952 | [7] 0.992 | [8] 0.999

C=CC1=C(C(=O)O)N2C(=O)[C@@H](NC(=O)/C(=N\OCC(=O)O)c3csc(N)n3)[C@H]2SC1 [Cefixime]
active: [1] 0.00409 | [2] 0.0268 | [3] 0.0803 | [4] 0.0395 | [5] 0.0155 | [6] 0.0102 | [7] 0.012 | [8] 0.00361

N=C(N=C(N)N)N1CCOCC1 [Moroxidine hydrochloride]
inactive: [1] 0.999 | [2] 1 | [3] 0.991 | [4] 0.965 | [5] 1.01 | [6] 1.04 | [7] 1.01 | [8] 0.992

CC[C@H]1OC(=O)[C@H](C)[C@@H](O[C@H]2C[C@@](C)(OC)[C@@H](O)[C@H](C)O2)[C@H](C)[C@@H](O[C@@H]2O[C@H](C)C[C@H](N(C)C)[C@H]2O)[C@](C)(O)C[C@@H](C)[C@@H]2N[C@@H](COCCOC)O[C@H]([C@H]2C)[C@]1(C)O [Dirithromycin]
inactive: [2] 0.915 | [4] 1 | [7] 0.862
active: [1] 0.879 | [3] 0.154 | [5] 0.0107 | [6] 0.0116 | [8] 0.00235

CCC[C@@H]1C[C@@H](C(=O)N[C@@H]([C@H]2O[C@H](SC)[C@H](O)[C@@H](O)[C@H]2O)[C@H](C)Cl)N(C)C1 [Clindamycin hydrochloride]
active: [1] 0.722 | [2] 0.648 | [3] 0.143 | [4] 0.0588 | [5] 0.0135 | [6] 0.0132
inactive: [7] 0.835 | [8] 0.437

COc1ccccc1N1CCN(CCCCNC(=O)c2ccc3ccccc3c2)CC1
active: [3] 0.0446
inactive: [1] 1.01 | [2] 1.03 | [4] 0.978 | [5] 1.02 | [6] 1.08 | [7] 0.985 | [8] 0.753

CC[C@H](C)[C@H](N)C1=N[C@H](C(=O)N[C@@H](CC(C)C)C(=O)N[C@H](CCC(=O)O)C(=O)N[C@H](C(=O)N[C@H]2CCCCNC(=O)[C@H](CC(N)=O)NC(=O)[C@@H](CC(=O)O)NC(=O)[C@H](Cc3cnc[nH]3)NC(=O)[C@@H](Cc3ccccc3)NC(=O)[C@H]([C@@H](C)CC)NC(=O)[C@@H](CCCN)NC2=O)[C@@H](C)CC)CS1 [Bacitracin]
inactive: [1] 0.996 | [2] 0.98 | [3] 1.15 | [4] 0.976 | [5] 0.137 | [6] 0.104 | [7] 1.01 | [8] 1.01

COc1ccc2[nH]c([S+]([O-])Cc3ncc(C)c(OC)c3C)nc2c1 (centres undefined) [Omeprazole]
inactive: [1] 0.958 | [2] 0.998 | [3] 1.05 | [4] 1 | [5] 1.02 | [6] 1.03 | [7] 1 | [8] 0.952

— the supplement of paper PMC12350171
